The text below walks through data of ChEMBL document CHEMBL1961873, “Compounds: GSK PKIS; Assays: Nanosyn kinase panel” (2012).

In assay [1] the target is Protein kinase C gamma type (Homo sapiens) (UniProt P05129). Conditions: at 1 µM.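 Further: each value is an averaged percent inhibition of the enzyme.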
Assay [2] addresses T1, Protein kinase C iota type (Homo sapiens) (UniProt P41743).
T1 sequence (whole entry): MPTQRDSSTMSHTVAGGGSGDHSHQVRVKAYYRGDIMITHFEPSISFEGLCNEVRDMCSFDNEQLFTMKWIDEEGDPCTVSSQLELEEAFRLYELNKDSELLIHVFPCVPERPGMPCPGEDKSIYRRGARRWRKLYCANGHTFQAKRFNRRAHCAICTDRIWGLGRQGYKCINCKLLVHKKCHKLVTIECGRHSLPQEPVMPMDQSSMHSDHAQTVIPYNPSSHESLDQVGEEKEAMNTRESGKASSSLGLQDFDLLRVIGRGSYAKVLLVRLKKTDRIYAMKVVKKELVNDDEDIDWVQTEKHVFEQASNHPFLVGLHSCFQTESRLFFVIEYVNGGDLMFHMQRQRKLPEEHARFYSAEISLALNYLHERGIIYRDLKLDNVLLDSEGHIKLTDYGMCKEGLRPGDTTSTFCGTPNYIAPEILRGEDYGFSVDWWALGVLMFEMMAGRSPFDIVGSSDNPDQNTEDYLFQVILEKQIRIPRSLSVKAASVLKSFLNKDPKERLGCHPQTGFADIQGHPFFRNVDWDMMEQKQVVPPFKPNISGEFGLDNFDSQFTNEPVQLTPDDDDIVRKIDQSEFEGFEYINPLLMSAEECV
Conditions: at 0.1 µM.

Assay [3] concerns the target T1, Protein kinase C iota type (Homo sapiens). Conditions: at 1 µM.
The target in assay [4] is Protein kinase C theta type (Homo sapiens) (UniProt Q04759). To be noted: at 0.1 µM.
Protein kinase C theta type (Homo sapiens), sequence (Q04759 whole entry, looked up): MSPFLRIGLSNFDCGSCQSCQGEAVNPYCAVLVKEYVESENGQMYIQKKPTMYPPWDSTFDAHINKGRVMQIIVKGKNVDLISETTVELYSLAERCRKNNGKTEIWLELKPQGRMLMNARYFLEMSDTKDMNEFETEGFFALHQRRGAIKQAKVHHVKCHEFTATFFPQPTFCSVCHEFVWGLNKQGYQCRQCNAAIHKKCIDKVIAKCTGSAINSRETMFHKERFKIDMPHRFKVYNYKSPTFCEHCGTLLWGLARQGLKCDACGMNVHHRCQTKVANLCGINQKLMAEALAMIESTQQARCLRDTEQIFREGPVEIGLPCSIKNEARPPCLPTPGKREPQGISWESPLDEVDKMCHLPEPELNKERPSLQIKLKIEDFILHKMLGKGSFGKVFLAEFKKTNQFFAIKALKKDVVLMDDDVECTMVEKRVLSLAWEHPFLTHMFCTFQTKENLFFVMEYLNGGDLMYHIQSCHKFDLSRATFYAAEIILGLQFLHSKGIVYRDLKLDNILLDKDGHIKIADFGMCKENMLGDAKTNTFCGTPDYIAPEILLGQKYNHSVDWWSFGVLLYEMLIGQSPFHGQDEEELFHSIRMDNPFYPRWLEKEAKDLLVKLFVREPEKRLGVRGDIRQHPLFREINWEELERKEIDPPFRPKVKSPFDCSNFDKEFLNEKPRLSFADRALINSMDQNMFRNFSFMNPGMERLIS
Assay [5] has the same target. To be noted: at 1 µM.
Assay [6] has as its target Protein kinase C beta type (Homo sapiens) (UniProt P05771). To be noted: at 0.1 µM.
Assay [7] shares this target. To be noted: at 1 µM.
Assay [8] addresses T2, Serine/threonine-protein kinase D1 (Homo sapiens) (UniProt Q15139).
T2 sequence (whole entry): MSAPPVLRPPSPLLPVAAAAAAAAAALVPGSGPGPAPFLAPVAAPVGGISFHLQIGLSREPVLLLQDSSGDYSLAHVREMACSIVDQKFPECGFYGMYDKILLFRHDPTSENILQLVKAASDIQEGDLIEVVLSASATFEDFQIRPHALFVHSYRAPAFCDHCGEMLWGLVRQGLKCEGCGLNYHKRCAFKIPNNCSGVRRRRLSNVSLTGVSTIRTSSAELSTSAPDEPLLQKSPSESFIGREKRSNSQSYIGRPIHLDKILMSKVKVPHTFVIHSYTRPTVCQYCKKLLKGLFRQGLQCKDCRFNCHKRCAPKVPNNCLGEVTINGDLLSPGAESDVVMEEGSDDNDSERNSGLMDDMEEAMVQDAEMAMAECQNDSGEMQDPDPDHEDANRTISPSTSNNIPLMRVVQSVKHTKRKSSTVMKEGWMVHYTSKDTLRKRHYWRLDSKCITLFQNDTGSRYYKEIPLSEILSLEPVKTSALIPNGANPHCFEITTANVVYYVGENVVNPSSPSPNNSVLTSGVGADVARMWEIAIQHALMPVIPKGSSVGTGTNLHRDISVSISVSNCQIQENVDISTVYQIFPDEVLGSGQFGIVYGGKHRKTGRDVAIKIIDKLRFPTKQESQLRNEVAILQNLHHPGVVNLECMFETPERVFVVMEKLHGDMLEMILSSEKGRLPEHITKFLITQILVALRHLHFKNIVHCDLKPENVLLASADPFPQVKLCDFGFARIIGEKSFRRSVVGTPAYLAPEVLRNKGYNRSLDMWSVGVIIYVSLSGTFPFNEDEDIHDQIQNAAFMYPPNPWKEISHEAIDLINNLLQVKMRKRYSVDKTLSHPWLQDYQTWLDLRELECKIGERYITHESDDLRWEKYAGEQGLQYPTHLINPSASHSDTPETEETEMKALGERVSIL
Conditions: at 0.1 µM.

The target of assay [9] is T2, Serine/threonine-protein kinase D1 (Homo sapiens). Conditions: at 1 µM.
Assay [10] addresses T3, Serine/threonine-protein kinase D2 (Homo sapiens) (UniProt Q9BZL6).
T3 sequence (whole entry): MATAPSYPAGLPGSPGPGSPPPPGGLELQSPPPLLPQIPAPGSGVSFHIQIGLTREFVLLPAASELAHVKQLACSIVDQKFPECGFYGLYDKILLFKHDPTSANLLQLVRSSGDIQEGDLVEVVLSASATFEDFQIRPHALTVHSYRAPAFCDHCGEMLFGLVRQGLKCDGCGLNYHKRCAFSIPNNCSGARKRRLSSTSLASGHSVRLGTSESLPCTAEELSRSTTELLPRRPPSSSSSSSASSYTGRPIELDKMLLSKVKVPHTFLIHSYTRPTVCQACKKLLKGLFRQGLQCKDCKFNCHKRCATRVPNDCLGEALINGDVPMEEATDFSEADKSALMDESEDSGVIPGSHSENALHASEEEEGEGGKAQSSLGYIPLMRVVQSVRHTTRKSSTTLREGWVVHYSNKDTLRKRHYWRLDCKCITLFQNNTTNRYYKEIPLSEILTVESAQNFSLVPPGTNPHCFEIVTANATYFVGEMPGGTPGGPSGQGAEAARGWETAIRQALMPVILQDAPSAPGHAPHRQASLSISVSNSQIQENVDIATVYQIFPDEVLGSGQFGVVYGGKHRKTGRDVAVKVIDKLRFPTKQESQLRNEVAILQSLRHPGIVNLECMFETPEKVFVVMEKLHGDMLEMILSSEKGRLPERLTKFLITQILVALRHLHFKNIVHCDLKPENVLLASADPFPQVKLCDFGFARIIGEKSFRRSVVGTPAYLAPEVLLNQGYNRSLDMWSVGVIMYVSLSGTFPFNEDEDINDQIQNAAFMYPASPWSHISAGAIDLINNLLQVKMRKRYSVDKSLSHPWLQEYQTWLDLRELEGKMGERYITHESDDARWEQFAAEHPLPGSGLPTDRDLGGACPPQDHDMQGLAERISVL
To be noted: at 0.1 µM.

The target in assay [11] is T3, Serine/threonine-protein kinase D2 (Homo sapiens). To be noted: at 1 µM.
The target of assay [12] is T4, Serine/threonine-protein kinase D3 (Homo sapiens) (UniProt O94806).
T4 sequence (whole entry): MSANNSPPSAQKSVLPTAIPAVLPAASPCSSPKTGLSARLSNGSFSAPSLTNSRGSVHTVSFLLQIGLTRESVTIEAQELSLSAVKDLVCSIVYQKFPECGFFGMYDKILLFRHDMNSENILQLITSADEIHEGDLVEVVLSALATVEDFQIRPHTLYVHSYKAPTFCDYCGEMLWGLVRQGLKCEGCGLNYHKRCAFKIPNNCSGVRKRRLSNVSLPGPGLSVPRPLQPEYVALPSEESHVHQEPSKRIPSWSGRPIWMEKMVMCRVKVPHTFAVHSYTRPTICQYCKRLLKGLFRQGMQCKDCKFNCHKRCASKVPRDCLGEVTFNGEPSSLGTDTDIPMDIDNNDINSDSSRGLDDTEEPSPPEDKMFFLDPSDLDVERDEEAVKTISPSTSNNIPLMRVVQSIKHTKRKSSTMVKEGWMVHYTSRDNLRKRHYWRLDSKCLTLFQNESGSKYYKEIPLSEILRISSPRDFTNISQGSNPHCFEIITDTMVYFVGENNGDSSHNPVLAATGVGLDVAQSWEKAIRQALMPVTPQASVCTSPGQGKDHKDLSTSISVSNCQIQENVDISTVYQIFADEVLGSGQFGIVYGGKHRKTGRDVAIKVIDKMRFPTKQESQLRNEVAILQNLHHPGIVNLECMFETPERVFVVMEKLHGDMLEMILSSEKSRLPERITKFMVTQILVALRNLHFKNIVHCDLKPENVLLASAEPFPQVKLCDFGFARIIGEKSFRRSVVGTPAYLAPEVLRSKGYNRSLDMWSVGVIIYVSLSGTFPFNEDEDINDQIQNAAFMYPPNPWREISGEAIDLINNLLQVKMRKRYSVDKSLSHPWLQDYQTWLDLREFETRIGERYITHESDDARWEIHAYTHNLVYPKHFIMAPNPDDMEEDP
To be noted: at 0.1 µM.

Assay [13] concerns the target T4, Serine/threonine-protein kinase D3 (Homo sapiens). Conditions: at 1 µM.
For assay [14], the target named is T5, cGMP-dependent protein kinase 1 (Homo sapiens) (UniProt Q13976).
T5 sequence (whole entry): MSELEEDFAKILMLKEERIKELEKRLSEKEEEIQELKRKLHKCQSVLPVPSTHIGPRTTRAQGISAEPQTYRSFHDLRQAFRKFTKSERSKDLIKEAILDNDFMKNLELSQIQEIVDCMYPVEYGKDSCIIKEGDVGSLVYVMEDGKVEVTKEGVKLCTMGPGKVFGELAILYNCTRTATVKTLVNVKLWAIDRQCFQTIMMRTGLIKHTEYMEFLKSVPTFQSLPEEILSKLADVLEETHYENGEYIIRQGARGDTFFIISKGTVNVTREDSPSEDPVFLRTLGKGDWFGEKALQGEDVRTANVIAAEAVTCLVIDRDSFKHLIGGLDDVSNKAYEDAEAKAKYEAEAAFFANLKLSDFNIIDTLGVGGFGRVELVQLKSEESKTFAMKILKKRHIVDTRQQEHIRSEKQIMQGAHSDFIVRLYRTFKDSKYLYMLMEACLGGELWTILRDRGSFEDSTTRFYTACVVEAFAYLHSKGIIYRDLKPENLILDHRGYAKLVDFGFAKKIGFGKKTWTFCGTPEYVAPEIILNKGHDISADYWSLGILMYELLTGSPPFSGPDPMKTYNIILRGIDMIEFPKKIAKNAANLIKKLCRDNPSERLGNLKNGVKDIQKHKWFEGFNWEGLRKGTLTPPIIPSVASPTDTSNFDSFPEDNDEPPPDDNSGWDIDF
To be noted: at 0.1 µM.

Assay [15] has as its target T5, cGMP-dependent protein kinase 1 (Homo sapiens). Conditions: at 1 µM.
Assay [16] addresses T6, cGMP-dependent protein kinase 2 (Homo sapiens) (UniProt Q13237).
T6 sequence (whole entry): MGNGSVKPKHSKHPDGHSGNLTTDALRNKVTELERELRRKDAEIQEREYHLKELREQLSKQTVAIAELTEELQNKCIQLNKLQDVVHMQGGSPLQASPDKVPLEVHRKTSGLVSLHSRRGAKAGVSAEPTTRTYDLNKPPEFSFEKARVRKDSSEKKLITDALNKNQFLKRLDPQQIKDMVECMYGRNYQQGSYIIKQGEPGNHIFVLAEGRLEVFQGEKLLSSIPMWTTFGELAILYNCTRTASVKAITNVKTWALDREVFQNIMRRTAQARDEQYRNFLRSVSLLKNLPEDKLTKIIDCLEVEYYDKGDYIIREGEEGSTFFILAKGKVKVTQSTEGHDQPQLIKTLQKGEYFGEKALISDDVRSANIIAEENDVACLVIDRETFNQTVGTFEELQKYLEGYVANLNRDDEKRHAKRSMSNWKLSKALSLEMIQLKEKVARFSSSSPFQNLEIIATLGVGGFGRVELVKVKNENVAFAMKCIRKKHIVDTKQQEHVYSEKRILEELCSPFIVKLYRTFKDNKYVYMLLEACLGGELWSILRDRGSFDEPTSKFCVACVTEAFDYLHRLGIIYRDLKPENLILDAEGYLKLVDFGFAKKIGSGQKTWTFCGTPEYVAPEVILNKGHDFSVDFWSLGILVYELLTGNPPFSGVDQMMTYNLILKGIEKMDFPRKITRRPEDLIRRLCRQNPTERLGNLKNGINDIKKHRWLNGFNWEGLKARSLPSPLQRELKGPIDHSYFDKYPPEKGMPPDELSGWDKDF
Conditions: at 0.1 µM.

Assay [17] addresses T6, cGMP-dependent protein kinase 2 (Homo sapiens). Conditions: at 1 µM.
Assay [18] addresses T7, cAMP-dependent protein kinase catalytic subunit PRKX (Homo sapiens) (UniProt P51817).
T7 sequence (whole entry): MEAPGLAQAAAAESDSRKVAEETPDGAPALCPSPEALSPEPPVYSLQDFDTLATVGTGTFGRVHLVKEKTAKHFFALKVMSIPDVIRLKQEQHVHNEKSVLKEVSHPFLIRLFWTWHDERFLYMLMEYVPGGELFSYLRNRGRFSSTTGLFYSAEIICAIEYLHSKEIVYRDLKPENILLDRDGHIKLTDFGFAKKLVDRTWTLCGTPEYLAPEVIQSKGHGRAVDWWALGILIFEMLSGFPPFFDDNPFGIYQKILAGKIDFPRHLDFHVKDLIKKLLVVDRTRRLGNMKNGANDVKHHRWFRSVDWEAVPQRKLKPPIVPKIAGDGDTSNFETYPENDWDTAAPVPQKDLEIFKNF
To be noted: at 0.1 µM.

Assay [19] has as its target T7, cAMP-dependent protein kinase catalytic subunit PRKX (Homo sapiens). To be noted: at 1 µM.
Assay [20] concerns the target Rho-associated protein kinase 1 (Homo sapiens) (UniProt Q13464). Conditions: at 0.1 µM.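 Further: values are mean percent inhibition of ROCK1.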

Protein kinase C beta type (Homo sapiens), sequence (P05771 2-671 limits assumed): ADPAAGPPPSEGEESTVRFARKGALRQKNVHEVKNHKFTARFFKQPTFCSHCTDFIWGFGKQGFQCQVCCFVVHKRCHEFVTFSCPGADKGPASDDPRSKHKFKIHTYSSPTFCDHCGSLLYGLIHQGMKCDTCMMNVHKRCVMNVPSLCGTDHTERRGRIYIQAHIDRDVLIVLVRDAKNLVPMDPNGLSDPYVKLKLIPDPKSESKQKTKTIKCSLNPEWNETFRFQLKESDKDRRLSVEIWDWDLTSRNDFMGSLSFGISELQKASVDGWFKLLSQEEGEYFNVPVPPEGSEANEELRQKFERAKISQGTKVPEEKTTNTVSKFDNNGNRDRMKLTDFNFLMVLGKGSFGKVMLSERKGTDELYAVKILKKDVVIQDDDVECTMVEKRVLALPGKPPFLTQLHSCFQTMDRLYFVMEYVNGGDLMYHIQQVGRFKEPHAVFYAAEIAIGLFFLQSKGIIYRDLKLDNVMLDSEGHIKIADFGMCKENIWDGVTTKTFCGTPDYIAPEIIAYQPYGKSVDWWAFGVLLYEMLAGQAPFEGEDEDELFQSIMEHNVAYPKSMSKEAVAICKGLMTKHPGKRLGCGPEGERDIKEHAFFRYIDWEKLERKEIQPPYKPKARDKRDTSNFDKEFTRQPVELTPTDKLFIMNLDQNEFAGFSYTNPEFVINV
Rho-associated protein kinase 1 (Homo sapiens), sequence (Q13464 2-1354 limits assumed): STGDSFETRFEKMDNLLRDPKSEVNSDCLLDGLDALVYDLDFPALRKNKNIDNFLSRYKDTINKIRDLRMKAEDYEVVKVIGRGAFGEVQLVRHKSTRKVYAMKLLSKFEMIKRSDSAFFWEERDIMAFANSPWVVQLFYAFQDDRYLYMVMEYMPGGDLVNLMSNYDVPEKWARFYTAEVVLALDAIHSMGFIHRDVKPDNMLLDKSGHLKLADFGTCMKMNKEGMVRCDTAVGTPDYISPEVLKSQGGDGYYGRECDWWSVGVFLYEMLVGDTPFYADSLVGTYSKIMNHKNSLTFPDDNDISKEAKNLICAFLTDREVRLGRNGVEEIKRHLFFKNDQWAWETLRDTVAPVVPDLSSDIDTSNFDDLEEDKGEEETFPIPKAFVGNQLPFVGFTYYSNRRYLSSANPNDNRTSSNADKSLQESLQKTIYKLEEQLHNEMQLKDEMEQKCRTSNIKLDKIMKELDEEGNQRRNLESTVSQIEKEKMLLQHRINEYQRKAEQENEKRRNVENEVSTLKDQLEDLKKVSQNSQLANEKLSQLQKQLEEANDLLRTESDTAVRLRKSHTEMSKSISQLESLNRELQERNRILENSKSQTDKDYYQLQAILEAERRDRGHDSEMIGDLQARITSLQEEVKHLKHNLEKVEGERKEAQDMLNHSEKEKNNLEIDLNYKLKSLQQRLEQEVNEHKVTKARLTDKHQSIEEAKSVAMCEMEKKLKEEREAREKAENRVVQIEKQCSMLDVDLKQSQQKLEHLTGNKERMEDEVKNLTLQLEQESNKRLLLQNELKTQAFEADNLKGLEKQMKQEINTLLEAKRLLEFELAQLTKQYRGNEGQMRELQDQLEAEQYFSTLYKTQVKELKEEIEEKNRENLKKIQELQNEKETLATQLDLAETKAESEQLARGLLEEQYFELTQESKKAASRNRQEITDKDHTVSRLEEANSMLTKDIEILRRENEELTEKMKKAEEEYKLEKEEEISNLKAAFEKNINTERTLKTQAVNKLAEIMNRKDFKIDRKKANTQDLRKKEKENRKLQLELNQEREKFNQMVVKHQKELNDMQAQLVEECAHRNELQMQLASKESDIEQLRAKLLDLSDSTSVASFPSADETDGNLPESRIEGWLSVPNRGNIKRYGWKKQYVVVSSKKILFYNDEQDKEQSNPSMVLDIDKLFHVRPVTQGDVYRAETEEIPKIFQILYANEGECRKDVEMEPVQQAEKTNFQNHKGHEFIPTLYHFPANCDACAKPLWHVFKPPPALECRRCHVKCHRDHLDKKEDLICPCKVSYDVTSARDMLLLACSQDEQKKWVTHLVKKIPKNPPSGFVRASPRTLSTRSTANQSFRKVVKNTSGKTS

As for `O=C(O[C@H]1CN[C@H](C#Cc2cc3ncnc(Nc4ccc(Cc5ccccc5)cc4)c3s2)C1)N1CCOCC1`, the inhibition stood at 3.28% in assay [1]; 2.08% in assay [2]; 2.38% in assay [3]; 1.84% in assay [4]; 2.2% in assay [5]; 2.68% in [6]. Further, the inhibition was 4.05% in assay [7]; 2.54% in assay [8]; 3.43% in assay [9]; 3.17% in assay [10]; 1.56% in assay [11]; 1.99% in assay [12]. Further, the inhibition in assay [13] is 1.5%; in [14], 3.46%; in [15], 3.85%; in assay [16], 4.54%; in assay [17] it was 3.68%; in assay [18], 3.27%. For the same compound, the results for the inhibition in [19] and in [20] were 3.94% and 2.02%, respectively.
In the case of `CCn1c(-c2nonc2N)nc2c(C#CC(C)(C)O)ncc(OC3CCNCC3)c21`, the inhibition in assay [1] was 89.5%; in assay [2], -0.03%; in [3], 6.53%; in [4] it was 38%; in [5], 81.5%; in assay [6], 19.7%. Besides, the inhibition in [7] turned out to be 61.7%; in [8] it was 4.17%; in assay [9], 13.4%; in [10] it was 3.98%; in assay [11] it was 11.1%; in [12] it was 3.96%. Besides, the inhibition was 14.2% in [13]; 31.1% in [14]; 77.4% in [15]; 60.5% in assay [16]; 83.2% in assay [17]; 74.4% in assay [18]. Further, the inhibition in [19] came out at 89%; in assay [20], 3.14%.

The inhibition is the change of the read-out against control, counted positive when it falls.
